NLRP3 yeast inh: inhibitors of NALP3 inflammasome in yeast. Yeast reconstituted NLRP3/ASC/caspase-1, beta-gal luminescence, 24 h. inhibition, % at 10 µM. 330,000 compounds, 0.39% hits;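 active = inhibition of 50% or more; inactive = inhibition below 50%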;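 note: plate controls were induced DMSO wells for no effect and uninduced yeast grown without galactose for full effect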
TIM10 inh: inhibits growth of TIM10 yeast strain. S. cerevisiae TIM10 strain growth, BacTiter-Glo luminescence, 24 h. 330,000 compounds, 1.4% hits. inhibition, % at 10 µM;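 active = inhibition of 40% or more at the single tested concentration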;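 note: wild-type TIM10 isogenic control strain grown at permissive 25 °C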
PfHsp90 yeast 2: reduces growth (ATP signal) of yeast expressing P. falciparum Hsp90. S. cerevisiae expressing PfHsp90, BacTiter-Glo ATP, 48 h; yeast lacking PDR1 and PDR3 efflux regulators. inhibition, % at 9.4 µM. 310,000 compounds, 0.32% hits. AID 504621;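 active = every replicate shows inhibition above about 80%, whatever the replicate mean, limit read from the data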;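 note: 0% = DMSO neutral controls and 100% = 20 µM radicicol positive controls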
tim10-1 inh: inhibits growth of tim10-1 mutant yeast | S. cerevisiae tim10-1 ts strain growth, BacTiter-Glo, 24 h | inhibition, % at 20 µM | 330,000 compounds, 2.2% hits;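 active = inhibition of at least 40%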;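 note: mutant grown at 25 °C; 0% = DMSO wells with yeast and 100% = wells holding no yeast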
tim23-1 inh: inhibits growth of tim23-1 mutant yeast; S. cerevisiae tim23-1 growth, BacTiter-Glo luminescence, 24 h; inhibition, % at 20 µM; 330,000 compounds, 1.3% hits; AID 463212;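 active = growth inhibition of the mutant yeast at or above 50%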;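 note: temperature-sensitive mutant grown at 25 °C; plate controls were DMSO-treated mutant yeast for no effect and medium wells lacking yeast for full effect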
tim23-1 confirm: confirmation of tim23-1 mutant yeast growth inhibitors | shares compounds with tim23-1 inh | S. cerevisiae tim23-1 growth, BacTiter-Glo luminescence, 24 h | inhibition, % at 20 µM | 4,400 compounds, 83% hits;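 active = inhibition above about 39% in either of two replicate wells at 20 µM, limit read from the data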;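 note: temperature-sensitive tim23-1 mutant grown at 25 °C; 0% = DMSO wells with yeast and 100% = medium wells without yeast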
* = called active by the depositor; . = no result shown. Only some compounds are listed: those with a hit (about 3.7% of all), similar ones and a draw of the others.

SMILES | NLRP3 yeast inh | TIM10 inh | PfHsp90 yeast 2 | tim10-1 inh | tim23-1 inh | tim23-1 confirm
O=C1NC(c2ccccc2Cl)=N/C1=C/c1ccco1 | 0 | 31 | 12 | 16 | 53* | 22
CCn1cc(C(=O)NN)c(=O)c2cc(F)c(N3CCCCC3)cc21 | 12 | 8 | 14 | 16 | 51* | 20
CC1(C)CC(=O)C2=C(C1)OC1=C(C(=O)CC(C)(C)C1)C2c1ccc(O)c([N+](=O)[O-])c1 | -7 | 4 | -4 | 29 | 25 | .
Cc1cccc(N2C(=O)/C(=C\c3ccc(C(=O)O)cc3)c3ccccc3C2=O)c1 | 10 | 22 | . | 31 | 56* | 22
Cc1cccc(/N=C/c2c(O)ccc3oc4c(c23)CCCC4)n1 | 2 | 37 | -5 | 37 | 70* | 74*
CC(C)(C)CN1C(=O)C(=O)NC[C@@H]1Cc1ccc(O)cc1 | -13 | 6 | -4 | 2 | 4 | .
COc1ccccc1C(=O)Nc1nnc(-c2ccc3c(c2)CCCC3)o1 | 27 | 39 | -43 | 25 | 52* | 56*
CCOC(=O)C1=C(C)N=c2s/c(=C\c3ccc(OCC(=O)O)cc3)c(=O)n2C1c1ccc(Cl)cc1 (stereo not drawn) | 28 | 32 | -43 | 29 | 43 | .
CC1=CC(C)(C)N(C(=O)CNC2CCCC2)c2cc(C)ccc21 | -1 | 10 | 5 | 7 | 16 | .
CC(=O)Oc1ccc(/C=C2/CCc3ccccc3C2=O)cc1 | 39 | 31 | -8 | -11 | 60* | 51*
Fc1ccc(Oc2nc(-c3ccccn3)nc3ccccc23)cc1 | 28 | 15 | . | 37 | 50* | 51*
COc1ccccc1[C@H]1C(c2cccc(C)c2)=NN(c2ccccc2)[C@@H]1CO | . | 0 | -30 | 20 | 51* | 45*
CCOc1ccc(S(=O)(=O)N2CCCC(C(=O)NCc3ccccn3)C2)cc1C (stereo not drawn) | 11 | 19 | 5 | 11 | 23 | .
Cn1c(SCc2ccc(C#N)cc2)nnc1-c1ccncc1 | 11 | -12 | 13 | -14 | -10 | .
Nc1cc2[nH]c(=O)c3ccccc3c2cc1[N+](=O)[O-] | . | . | 6 | . | . | .
CCOc1ccccc1NC1=C(Cl)C(=O)N(c2ccccc2)C1=O | 17 | 15 | 8 | 14 | 19 | .
CO/N=C(\Cn1ncc(NC2CCCCC2)c(Br)c1=O)c1ccc(Cl)cc1 | 0 | 15 | 1 | 20 | 36 | .
O=C(O)c1cc(/C=C/c2ccc(N3CCOCC3)cc2)nc2ccccc12 | -2 | 17 | . | 32 | 52* | 41*
O=S1(=O)N[C@@H](Cc2ccccc2)COc2cc(Br)ccc21 | . | 3 | 11 | 26 | 70* | 42*
c1ccc2[nH]c(-c3ccncc3)nc2c1 | 13 | -5 | -33 | -18 | 8 | .
CC1=NN(c2ccccc2)C(=O)/C1=C/c1cccs1 | -12 | 21 | 24 | 7 | 57* | 52*
CCN(C(=O)COC(=O)CNC(=O)c1ccc(C)cc1)c1c(N)n(Cc2ccccc2)c(=O)[nH]c1=O | 10 | 1 | -8 | 3 | 11 | .
COc1cccc(C(=O)Oc2cc3c4c(c2)C(C)=CC(C)(C)N4C(=O)C3=O)c1 | 4 | 29 | -117 | 28 | 63* | 70*
COc1ccc2c(c1)OC[C@H]1[C@H]2N2C(=O)c3cc(C)ccc3NC(=O)[C@@]2(C)[C@H]1c1ccccc1 | 1 | -5 | 104* | 8 | 51* | 58*
O=c1cc(-c2ccc(F)cc2)[nH][nH]1 | 11 | -5 | -5 | 8 | 1 | .
SMILES | NLRP3 yeast inh | TIM10 inh | PfHsp90 yeast 2 | tim10-1 inh | tim23-1 inh | tim23-1 confirm
O=C(NC1CCSc2ccccc21)c1ccc(F)c(S(=O)(=O)N2CCOCC2)c1 (stereo not drawn) | 3 | 5 | -17 | 26 | 14 | .
COc1ccc(C(=O)Nc2ccnn2C2CCN(C(=O)c3cc(C)on3)CC2)cc1 | 15 | -1 | 1 | 2 | 7 | .
N#C/C(=C\c1ccccc1C(=O)O)c1nc2ccccc2[nH]1 | 15 | 12 | -2 | -13 | -1 | .
N#Cc1nc(-c2cccc3ccccc23)oc1NCC1CCCO1 (stereo not drawn) | 1 | 33 | . | 30 | 54* | 52*
COC(=O)c1c(NC(=O)Cc2ccccc2)sc(C)c1C | 32 | 7 | 5 | -6 | 20 | .
O=C(Nc1ccc(N2CCN(Cc3ccccc3F)CC2)cc1)c1ccc([N+](=O)[O-])o1 | 27 | 12 | 13 | 39 | 56* | 41*
CCc1ccc(OC(=O)c2cccnc2)cc1 | 26 | 5 | 0 | 19 | 10 | .
O=C1CCC(c2ccc3c(c2)CCC3)=NN1 | 6 | 12 | -2 | 4 | 12 | .
O=C(Nc1nnc(-c2ccc(F)cc2)o1)C1CCCN1S(=O)(=O)c1cccs1 (stereo not drawn) | 2 | -12 | . | -2 | 4 | .
COC(=O)NN1C(=O)C(c2ccccc2)=C(c2ccc(Cl)cc2)C1=O | -20 | 23 | -16 | 13 | 29 | .
O=C(CN1CCCCC1)Nc1nnc(-c2ccc([N+](=O)[O-])cc2)s1 | 34 | 6 | -4 | -10 | 91* | 24
COC(=O)C(C)Oc1ccc2cc(-c3ccccc3)c(=O)oc2c1 (stereo not drawn) | 31 | -27 | -2 | 9 | 12 | .
CCCCNc1c(-c2ccc(OC)c(SC(C)CC)c2)nc2ccc(C)cn12 (stereo not drawn) | 46 | 3 | -7 | 4 | 54* | 41*
CCOC(=O)c1c(NC(=O)C[n+]2ccc(N(C)C)cc2)sc(C)c1C | 6 | 8 | 34 | 26 | 13 | .
C/C(=N\NC(=S)NC1CCCCC1)c1ccc(C#N)cc1 | 6 | 28 | -41 | 28 | 23 | .
COc1ccc(C2CC(c3ccc(C(F)(F)F)cc3)=NN2c2ccc(S(N)(=O)=O)cc2)cc1 (stereo not drawn) | . | 30 | -27 | 32 | 51* | 14
O=C(COc1ccccc1[N+](=O)[O-])N/N=C/C=C/c1ccco1 | 17 | 8 | . | 25 | 30 | .
CN(Cc1ccccc1)C(=O)CN1CCN(S(=O)(=O)c2ccc(Cl)c(Cl)c2)CC1 | 10 | 16 | 21 | 19 | 52* | 33
O=C(Nc1cccc(NC(=O)c2ccco2)c1)c1cccc(Br)c1 | 13 | 7 | -9 | -10 | 58* | 60*
CC1c2[nH]c3ccccc3c2CCN1C(=O)Nc1ccccc1 (stereo not drawn) | 12 | 24 | -29 | 10 | 64* | 50*
CC1(C)CC(=O)C(N=Nc2cccc([N+](=O)[O-])c2)=C(O)C1 | 3 | 20 | -3 | 25 | 88* | 93*
COc1cc(OC)c(NC2c3ccccc3C(=O)N2c2cc(C)ccn2)cc1Cl (stereo not drawn) | 12 | 12 | 18 | 13 | 52* | 42*
O=C(O)C(Oc1ccc2ccccc2c1)c1ccccc1 (stereo not drawn) | 10 | 4 | 9 | -16 | 97* | 8
Cc1c(NCc2cc(Cl)cc(Cl)c2O)c(=O)n(-c2ccccc2)n1C | 17 | 36 | -26 | 35 | 55* | 38
COc1ccc(/C=C2\CCCC(C(=O)C(F)(F)F)=C2O)cc1 | 0 | 26 | 16 | 40 | 3 | .
COC(=O)c1cc(-c2ccc(C)o2)nc2ccccc12 | 25 | 22 | -3 | 23 | 15 | .
CC[C@]12C(=O)N(C)C[C@H]([C@@H]3C(=O)N(C)C(=O)[C@@H]31)N2C(=O)c1ccc(Cl)c(Cl)c1 | . | . | -7 | . | . | .
